Measured values taken from PubChem BioAssay AID778 (Sanford-Burnham Center for Chemical Genomics, 2007).
Hit rate of the full screen: of about 96,000 compounds, about 20,000 (21%) were called active. A selection follows. Values without a mark were called inactive.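 Rule for the calls: active = CYP2C19 inhibition above a set limit at 5 µM in the primary screen (cut at about 50% in these data); inactive = the rest.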

Target: Cytochrome P450 2C19 (Homo sapiens) (UniProt P33261)
Assay: blockers of cytochrome P450 2C19 activity – biochemical, luminescence, ADME assay, primary screen (AID 778);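 note: plate controls were negative control wells for no effect and 2.5 mM tranylcypromine positive control for full effect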
Conditions: CYP2C19 Supersomes, luciferin-H EGE luminescence, 30 min; at 5 µM; active compounds read high

Cytochrome P450 2C19 (Homo sapiens), sequence (P33261 whole entry, looked up): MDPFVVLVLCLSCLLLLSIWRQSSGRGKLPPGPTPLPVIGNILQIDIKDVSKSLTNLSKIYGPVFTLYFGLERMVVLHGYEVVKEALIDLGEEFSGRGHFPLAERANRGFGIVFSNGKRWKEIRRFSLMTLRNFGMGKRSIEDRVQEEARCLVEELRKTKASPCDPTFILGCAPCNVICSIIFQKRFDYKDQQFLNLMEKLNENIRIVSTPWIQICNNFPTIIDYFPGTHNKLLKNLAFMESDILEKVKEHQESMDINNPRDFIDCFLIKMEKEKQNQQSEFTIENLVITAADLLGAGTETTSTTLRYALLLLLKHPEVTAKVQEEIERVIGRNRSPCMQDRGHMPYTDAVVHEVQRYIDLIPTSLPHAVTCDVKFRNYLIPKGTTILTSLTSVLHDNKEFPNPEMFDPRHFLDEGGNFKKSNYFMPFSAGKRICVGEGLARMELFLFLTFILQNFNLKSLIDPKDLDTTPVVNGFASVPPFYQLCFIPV

SMILES	inhibition
Fc1ccc(-c2ccc(-c3nn4c(-c5ccco5)nnc4s3)o2)cc1	47.8%
C=CCNC(=O)c1ccc(C)c(Br)c1	19.1%
COc1ccccc1N1CCN(C(=O)c2cc3c(-c4ccc(Cl)cc4)nn(C)c3s2)CC1	74.1% (active)
C=CCC(NCc1ccco1)c1ccc(OC)cc1 (stereo not drawn)	-0.2%
COc1ccc(NC(=O)CCNC(=O)Cn2ccc3ccccc3c2=O)c(OC)c1	-2.7%
NS(=O)(=O)c1ccc(Nc2nc(-c3ccccc3)cs2)cc1	28.5%
Cc1ccc2nc(NC3=NCN(CCc4ccccc4)CN3)nc(C)c2c1	-14.5%
COc1ccc(Cc2nnc(SCC(=O)c3cccc([N+](=O)[O-])c3)n2C)cc1	15.5%
O=C(NCCc1ccccc1)c1ccc(OCCOc2ccccc2)cc1	-7.8%
Cc1[nH]c2ccc(S(N)(=O)=O)cc2c1C	13%
Cc1ccc(C(=O)N/N=C/c2sc(=O)n(Cc3cccc(C(=O)O)c3)c2Cl)cc1	22.8%
COc1ccc(S(=O)(=O)NC2(C(F)(F)F)N=C3SCCN3C2=O)cc1 (stereo not drawn)	-1.5%
N#CCSc1nc2ccccc2c(=O)n1-c1ccccc1	13.3%
CCOC(=O)C1CCN(C(=O)CSc2cc(=O)n(C)c3ccccc23)CC1	2.4%
O=C(c1cc(-c2ccccc2O)on1)N1CCCC1	17.3%
CCOc1ccc(Nc2nc(Cc3nnc(SCC(=O)NC4CCCC4)n3C)cs2)cc1	53.4% (active)
CCc1nnc(NS(=O)(=O)c2ccc(N=Cc3c(C)[nH]n(-c4ccc(C)cc4)c3=O)cc2)s1	-2.3%
COc1ccc(N2CCN(CCNC(=O)c3nnc(Cc4c(F)cccc4Cl)o3)CC2)cc1	77.3% (active)
Cc1ccc(Cn2ccc(NC(=O)C3C4CCC(C4)C3C(=O)O)n2)cc1 (stereo not drawn)	15%
Cc1onc(-c2ccccc2Cl)c1C(=O)OCC(=O)c1ccccc1	58.1% (active)
COc1ccc(NC(=O)CSc2nc(N)c(-c3ccccc3)c(=O)[nH]2)cc1	2%
Cn1c(=O)n(C)c(=O)n(CC(=O)N2CCCCC2)c1=O	-18.6%
O=C(Cn1c(=O)sc2ccccc21)Nc1ccc2c(c1)OCCO2	7.6%
COc1ccc(CCN(C)CCN2C(=O)c3ccccc3C2=O)cc1OC	2.8%
O=C1CN(c2nc(-c3ccccc3)c3cc(Br)ccc3n2)c2ccccc2N1	-14.1%

SMILES	inhibition
CCc1ccc2oc(-c3ccc(N)cc3)nc2c1	-5.5%
COc1ccc(C2C=C(c3ccc(Br)cc3)Nc3nc(NS(C)(=O)=O)nn32)cc1 (stereo not drawn)	3.9%
COc1ccc(N(CC(=O)NC2CCCCCCC2)S(=O)(=O)c2c(C)nn(C)c2C)cc1	42.8%
N#CCSc1nc2ccc(N3CCOCC3)cc2c(=O)n1CCc1ccccc1	12.7%
COc1ccc(CCN2CNc3c(c(=O)n(C)c(=O)n3C)C2)cc1OC	-22.1%
CCCN1C(=O)C(NC(C)=O)c2cc(OC)ccc21 (stereo not drawn)	-12.9%
CS(=O)(=O)N(C(=O)NC(=O)NC1CCS(=O)(=O)C1)C1CCCCC1 (stereo not drawn)	-6.1%
COC(=O)CN(c1nc(C)c(Cl)c(OC)n1)S(=O)(=O)c1ccc(C)cc1	19.1%
CSc1nc(C)cc(SC(C(C)=O)C(=O)Nc2ccccc2)n1 (stereo not drawn)	11.6%
Cc1cc(C)c(NC(=O)CS(=O)CC(=O)Nc2cccnc2)c(C)c1 (stereo not drawn)	13.1%
COc1ccccc1NC(=S)NC(=O)C(C)C	16.5%
O=C(O)Cc1ccc(NC(=O)c2cccs2)cc1	1.3%
Cc1cccc(C)c1NC(=O)c1ccc(CN2CCc3ccccc3C2)cc1	-19.5%
CCSC(C)CC1C/C(=N/O)c2c(C)noc2C1 (stereo not drawn)	40.9%
Cc1cc(C(=O)O)c(S(C)(=O)=O)s1	-6.4%
COc1ccc2[nH]cc(/C=C(/C#N)S(=O)(=O)c3ccccc3)c2c1	99.8% (active)
CCOC(=O)N1CCC(NC(=O)C(C)n2c3ccccc3c3cnn(C)c(=O)c32)CC1 (stereo not drawn)	5.1%
CCOc1ccc(S(=O)(=O)NCCSc2ccccc2)cc1	98.7% (active)
CCCc1[nH]nc2c1C(c1ccc(OC(=O)c3ccco3)cc1)C(C#N)=C(N)O2 (stereo not drawn)	43.8%
O=C(CNC(=O)Cc1ccccc1)NCC(=O)OCC(=O)c1ccccc1Cl	1.6%
Cc1cc(C)c2[nH]c(=O)c(C(c3nnnn3Cc3ccc4c(c3)OCO4)N3CCCC3)cc2c1 (stereo not drawn)	68.4% (active)
O=C1CCCC2=C1C(c1cccs1)n1nc(SCc3ccccc3)nc1N2 (stereo not drawn)	-10.3%
CCOc1cc(S(=O)(=O)NCc2ccc3c(c2)OCO3)ccc1F	91.8% (active)
COc1ccccc1-n1cnc2cc(C(=O)NCC3CCCO3)ccc21 (stereo not drawn)	13.8%
O=C(NCCCN1CCOCC1)c1cc2c(s1)CCC2	52.8% (active)

SMILES	inhibition
Cc1ccc2c(c1)-c1c(ssc1=S)C(C)(C)N2C(=O)CN1C(=O)c2ccccc2C1=O	25.1%
Nc1ccc(C(=O)OCC(=O)NC2CCCc3ccccc32)cc1[N+](=O)[O-] (stereo not drawn)	34.6%
CCOC(=O)c1sc(=S)n2c1[nH]c(=O)c1ccc(C(=O)OC)cc12	-1.3%
Cc1ccsc1C(=O)OCC(=O)c1cc(C)n(CC2CCCO2)c1C (stereo not drawn)	54.4% (active)
Oc1c(C=Nc2cccc3nsnc23)ccc2ccccc12	45.4%
COc1ccc(/C=C(\NC(=O)c2ccc(OC)c(OC)c2)C(=O)NCCc2c[nH]c3ccccc23)cc1	35.2%
O=C1C=C(NCCNc2c(F)c(F)c(CO)c(F)c2F)CCC1	4.9%
CCOC(=O)c1cc(NC(=O)c2ccc(Cl)cc2)c(=O)oc1-c1ccccc1	6.8%
Cc1ccc(Cc2c(C)nc3nc(SCC(=O)NCCN4CCOCC4)nn3c2C)cc1	-3.1%
COc1ccc(-n2cnc3cc(NCc4ccco4)ccc32)cc1	42.6%
COC(=O)c1ccc2c(c1)S(=O)(=O)NC(=NCCCN1CCOCC1)S2	6.8%
COc1ccc(CCN2C(=O)c3[nH]nc(-c4ccccc4O)c3C2c2ccc(C)cc2)cc1OC (stereo not drawn)	21.1%
Cc1ccnc(N2C(=O)c3ccccc3C2Nc2ccc3c(c2)OCCO3)c1 (stereo not drawn)	93.2% (active)
COC(=O)Nc1ccc(S(=O)(=O)N(C)CC(F)(F)C(F)F)cc1	58.8% (active)
O=C1CN(C(=O)COC(=O)C2CC(=O)N(Cc3ccco3)C2)c2ccccc2N1 (stereo not drawn)	-8.7%
CC1=CC(=O)C=CC1(C)C(Cl)(Cl)Cl (stereo not drawn)	9.4%
O=C1CC(Sc2ncn[nH]2)C(=O)N1c1ccccc1 (stereo not drawn)	14.1%
Cc1c2cnn(-c3ccccc3)c(=O)c2c(C)n1CCCC(=O)N1CCN(C)CC1	-16%
CCCC(C(=O)n1nc(C)cc1C)C(NS(=O)(=O)c1ccc(C)cc1)c1ccccc1 (stereo not drawn)	43.5%
COc1ccccc1N(CC(=O)N1CCCCC1)S(=O)(=O)c1ccccc1	25.2%
FC(F)(F)c1cc(-c2ccco2)nc(NCc2ccc(Cl)cc2)n1	57% (active)
NC(=NC(=O)c1ccccc1)C1=C(O)CCC1=O	-8%
N#CCCn1cnc2ccccc21	1.7%
CC(=O)Nc1cccc(-c2cnc3ccccc3n2)c1	14.9%
CC(C)OC(=O)C(C#N)c1nc2ccccc2nc1N1CCN(Cc2ccccc2)CC1 (stereo not drawn)	30.6%

SMILES	inhibition
Cc1ccc(C)c(NC(=O)c2ccc(OC(=O)c3ccco3)cc2)c1	4.9%
O=C(COc1ccccc1)NCc1ccc2c(c1)OCO2	69.2% (active)
COc1ccc(NC(=O)CN(C)S(=O)(=O)c2ccccc2)cc1OC	25.7%
CCn1c(CSc2ncccn2)nnc1SCC(=O)N1c2ccccc2CC1C (stereo not drawn)	18.8%
CCOC(=O)CSc1nnc(NC(=O)c2cccc(S(=O)(=O)N3CCCCC3)c2)s1	7.4%
CC(=O)Nc1cccc2c1[n+]([O-])c(C)c(C)[n+]2[O-]	5%
CSC1=NCCN1C(=O)c1ccc(S(=O)(=O)N2CCOCC2)cc1	13.3%
CCCn1c(SCC(=O)Nc2c(C)cccc2C)nnc1C(C)C	24.4%
CC(=NCC1CCCO1)c1c(O)[nH]c(=O)[nH]c1=O (stereo not drawn)	-7.7%
CCCC(=O)N(CCc1ccccc1)Cc1nc2ccccc2c(=O)[nH]1	53.5% (active)
Cc1ccc(C(=O)Nc2c(C#N)c(C)c(C)n2Cc2ccccc2)cc1	23.9%
CC(C)NS(=O)(=O)c1ccc(NC(=O)C2CCCCC2)cc1	13.3%
C=CCN(C(=O)Cn1ncc2c1-c1cc(C)ccc1OC2)c1ccccc1	63.4% (active)
COC(=O)C1=C(C)NC2=C(C(=O)c3ccccc32)C1c1ccc(-c2ccc(C(=O)O)cc2)o1 (stereo not drawn)	44.5%
COc1ccccc1CNC(=O)c1ccc(SC)cc1OC	78.9% (active)
COc1ccc(NC(=O)CSc2nc(NS(=O)(=O)c3ccc(C)cc3)cc(=O)[nH]2)cc1	85.4% (active)
COc1ccc(C2C(C(=O)Nc3ccccc3OC)=C(C)Nc3nnnn32)c(OC)c1 (stereo not drawn)	32.5%
Cc1nc(C)c(C(=O)Nc2cccc(C)c2C)o1	-14.2%
O=C(OC1CCOC1=O)c1ccc(-c2nc3ccccc3s2)s1 (stereo not drawn)	11.3%
Cc1nc2c(-c3ccccc3)c(C)[nH]n2c(=O)c1Cl	-1%
COc1cccc(OC)c1C(=O)Nc1nnc(C(C)C)s1	-6.4%
CCOc1cc(N2CCOCC2)c(OCC)cc1NC(=O)COc1cccc2cccnc12	3.8%
N#Cc1c(N)nc2c3c(sc(=N)c2c1N)NC(=O)CC3c1ccccc1Cl (stereo not drawn)	-0.8%
